# High-throughput results: PubChem BioAssay, Broad Institute
# C diff growth = inhibitors of Clostridium difficile growth; 86,000 tested, 0.25% active; growth activity, negative = inhibition, % at 16 µg/mL (by protocol); Clostridium difficile clinical isolate growth, OD600, 24 h; hits give low values;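 active means mean growth activity at or below -80% and every replicate also at or below -80%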;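 further: 0% = DMSO wells and -100% = levofloxacin 16 µg/mL wells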
# Tcruzi prolif = inhibitors of T. cruzi proliferation; T. cruzi beta-gal in NIH3T3, GalScreen luminescence, 90 h; inhibition, % at 8.34 µM; 77,000 tested, 5.9% active;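 active means mean inhibition above about 93%, with at least 55% of replicates each passing it, limit read from the data, passing the limit was not always enough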
# Pf Dd2 growth = blocks growth of Plasmodium falciparum Dd2 parasites; 94,000 tested, 2.3% active; AID 1159554; activity change, % at 10 µM; P. falciparum Dd2 growth, SYBR Green, 72 h; hits give low values; in the data active means activity change below about -80%
# * hit, by the source's call; nt = not tested or not shown. Compounds with a hit are over-represented: about 6.8% of the library has one in this group of screens.
SMILES,C diff growth,Tcruzi prolif,Pf Dd2 growth
C[C@@H](NC(=O)C[C@@H]1CC[C@@H](NC(=O)Nc2ccc3c(c2)OCO3)[C@H](CO)O1)c1ccccc1,nt,-3.6,3.3
OC[C@@H]1[C@H](c2ccc(-c3ccc(F)cc3)cc2)[C@H](CNC2CCCC2)N1CCC(F)(F)F,23.1,nt,-89.0*
C/C=C/c1cnc2c(c1)C(=O)N([C@H](C)CO)C[C@H](C)[C@@H](CN(C)Cc1ccc3c(c1)OCO3)O2,-1.5,nt,-42.6
CO[C@H]1CN(C)C(=O)c2cc(NC(C)=O)ccc2OC[C@@H](C)N(Cc2cccc(F)c2)C[C@@H]1C,-1.8,6.7,-6.2
C[C@H](CO)N1C[C@H](C)[C@H](CN(C)Cc2cccnc2)Oc2cc(C3=CCCC3)ccc2S1(=O)=O,2.4,81.4,-15.0
C[C@@H]1CCCCO[C@@H](CN(C)C(=O)C2CCCCC2)[C@H](C)CN([C@@H](C)CO)C(=O)c2cc(NS(=O)(=O)c3cccs3)ccc2O1,-4.7,17.3,-8.6
C[C@@H]1CN([C@@H](C)CO)C(=O)c2cccc(NC(=O)CCCCCC(=O)Nc3ccccc3N)c2O[C@@H]1CN(C)Cc1ccc(C(F)(F)F)cc1,nt,93.6,-91.9*
O=C(NC1CCC1)[C@@H]1[C@@H](CO)[C@@H]2Cn3c(ccc(-c4ccccc4)c3=O)[C@H]1N2CC1CC1,0.8,41.4,2.8
CCCNC(=O)Nc1ccc2c(c1)OC[C@H](C)N(C)C[C@@H](C)[C@@H](OC)CN(C)C2=O,-3.2,17.6,nt
Cc1ccc(S(=O)(=O)N(C)C[C@@H]2OCCCC[C@H](C)Oc3ccc(NC(=O)Nc4ccc(F)cc4)cc3C(=O)N([C@@H](C)CO)C[C@@H]2C)cc1,nt,nt,-82.7*
C[C@@H]1CCCCO[C@@H](CN(C)Cc2ccc(C(=O)Nc3ccccc3N)cc2)[C@@H](C)CN([C@H](C)CO)C(=O)c2cc(NC(=O)Nc3ccc(F)cc3)ccc2O1,34.0,nt,-87.1*
COc1ccc(S(=O)(=O)Nc2ccc3c(c2)C(=O)N([C@@H](C)CO)C[C@@H](C)[C@@H](CN(C)C(=O)NC2CCCCC2)OCCCC[C@@H](C)O3)cc1,-6.1,67.2,-70.9
O=C(Nc1ccccc1F)N1CCCCN2[C@H](CO)[C@H](c3ccc(-c4cccnc4)cc3)[C@H]2C1,-5.2,47.4,-55.2
C[C@@H](NC(=O)C[C@H]1CC[C@@H]2[C@H](COC[C@@H](O)CN2C(=O)Nc2cccc(F)c2)O1)c1ccccc1,-3.8,-32.2,-3.7
COc1ccc2c3c([nH]c2c1)[C@H](CO)N(C(=O)C1CCCC1)CC31CCN(Cc2nccs2)CC1,-1.9,nt,-83.2*
C[C@H](CO)N1C[C@H](C)[C@H](CN(C)Cc2ccccc2)Oc2ccc(NS(=O)(=O)c3cn(C)cn3)cc2CC1=O,1.6,56.2,12.1
N#C[C@@H]1[C@@H](c2ccc(C3=CCCC3)cc2)[C@@H](CO)N1C(=O)NC1CCCCC1,0.6,nt,-12.7
CCCC(=O)Nc1ccc2c(c1)C(=O)N(C)C[C@@H](OC)[C@H](C)CN(Cc1ccc(F)cc1)[C@@H](C)CO2,nt,14.1,nt
O=C(NCC[C@H]1CC[C@@H](NC(=O)C2CC2)[C@@H](CO)O1)Nc1ccc(C(F)(F)F)cc1,-99.7*,14.7,-19.2
CC(C)CC#Cc1ccc([C@H]2[C@H](CO)N3C(=O)CN(C(=O)NC4CCCC4)C[C@@H]23)cc1,-20.9,nt,-0.5
O=C(c1cnccn1)N1CC(=O)N2[C@H](CO)[C@H](c3ccc(C#CC4CC4)cc3)[C@H]2C1,-3.9,nt,-0.1
COc1ccc(S(=O)(=O)N(C)C[C@@H]2OCCCC[C@@H](C)Oc3ccc(NC(=O)Cc4ccccc4)cc3C(=O)N([C@@H](C)CO)C[C@H]2C)cc1,6.9,90.1,-61.4
CCCNC(=O)[C@H]1[C@H](CO)[C@H]2Cn3c(ccc(-c4cccc(F)c4)c3=O)[C@@H]1N2C(C)=O,-4.7,39.7,8.4
COc1ccc(S(=O)(=O)Nc2ccc3c(c2)C(=O)N([C@@H](C)CO)C[C@@H](C)[C@H](CN(C)S(=O)(=O)c2ccccc2)OCCCC[C@H](C)O3)cc1,-3.7,nt,-34.3
C[C@@H]1CCCCO[C@@H](CN(C)Cc2ccc(C(=O)Nc3ccccc3N)cc2)[C@@H](C)CN([C@H](C)CO)C(=O)c2cc(NC(=O)Nc3ccccc3)ccc2O1,nt,34.2,-75.2
SMILES,C diff growth,Tcruzi prolif,Pf Dd2 growth
Cc1ccc(S(=O)(=O)N(C)C[C@@H]2OCCCC[C@H](C)Oc3ccc(NC(=O)Nc4ccccc4)cc3C(=O)N([C@H](C)CO)C[C@H]2C)cc1,8.1,73.7,-89.9*
C[C@H](CO)N1C[C@H](C)[C@@H](CN(C)Cc2ccc(-c3ccccc3)cc2)Oc2ccc(NC(=O)NC3CCCCC3)cc2C1=O,4.2,-93.2,10.3
C[C@H]1CN([C@@H](C)CO)C(=O)c2c(c3ccccc3n2C)-c2ccccc2CO[C@@H]1CN(C)S(=O)(=O)c1ccccc1C#N,3.0,89.0,-77.3
C[C@H](CO)N1C[C@H](C)[C@H](CN(C)Cc2ccc(C(F)(F)F)cc2)Oc2c(NC(=O)CCCCCC(=O)Nc3ccccc3N)cccc2C1=O,4.8,nt,-85.6*
CCC(=O)N1CC2(CCN(C(=O)Nc3ccccc3F)CC2)c2c([nH]c3cc(OC)ccc23)[C@@H]1CO,-0.6,nt,-85.3*
C[C@@H]1CCCCO[C@@H](CN(C)C(=O)Nc2ccc(C(F)(F)F)cc2)[C@@H](C)CN([C@H](C)CO)C(=O)c2cc(NS(=O)(=O)c3ccccc3)ccc2O1,5.6,53.3,-18.4
CCCNC(=O)C[C@@H]1CC[C@H]2[C@@H](COC[C@H](O)CN2C(=O)Nc2ccccc2OC)O1,nt,48.2,1.4
O=C(C1CCCC1)N1CC(=O)N2[C@H](C1)[C@@H](c1ccc(C#CCc3ccccc3)cc1)[C@@H]2CO,-10.6,nt,-89.0*
Cc1ccc(S(=O)(=O)N(C)C[C@H]2Oc3ccc(NC(=O)Cc4cn(C)c5ccccc45)cc3C(=O)N([C@H](C)CO)C[C@@H]2C)cc1,-0.7,25.7,-83.4*
COc1ccc(S(=O)(=O)N(C)C[C@@H]2OCCCC[C@H](C)Oc3ccc(NC(=O)Cc4ccccc4)cc3C(=O)N([C@H](C)CO)C[C@H]2C)cc1,7.9,98.0,-83.9*
COc1ccc(-c2ccccc2[C@H]2[C@@H](C#N)N(C(=O)C3CCCCC3)[C@H]2CO)cc1,-1.1,nt,-92.7*
COC(=O)C[C@H]1C[C@@H]2c3cc(NC(=O)C4CCC4)ccc3O[C@@H]2[C@H](CO)O1,-1.0,36.1,4.4
CO[C@@H]1CN(C)C(=O)c2ccc(NC(=O)c3cc(C)on3)cc2OC[C@@H](C)N(S(=O)(=O)c2cccc(C)c2)C[C@H]1C,nt,nt,-85.6*
C[C@H](CO)N1C[C@H](C)[C@@H](CN(C)CC2CCCCC2)Oc2ccc(NC(=O)Nc3ccc(F)cc3)cc2CC1=O,19.0,50.4,-89.7*
C[C@@H]1CN([C@@H](C)CO)C(=O)c2cc(C#CC3(O)CCCC3)cnc2O[C@H]1CN(C)Cc1ccccc1,-1.2,19.5,-20.7
COCC(=O)Nc1ccc2c(c1)OC[C@H](C)N(Cc1ccncc1)C[C@H](C)[C@@H](OC)CN(C)C2=O,5.6,nt,-85.0*
COc1cccc(CN2CCCCN3[C@H](C2)[C@@H](c2ccc(-c4cccnc4)cc2)[C@@H]3CO)c1,3.9,72.8,-62.5
